Compounds with a hit are over-represented: about 5.6% of the library has one in this group of screens.
Cardio protect = protects H9c2 cardiomyocytes from peroxide injury; 360,000 compounds, 0.63% hits; protection from H2O2 cell death, % at 20 µM; AID 588492; H2O2 injury protection, ATPLite, 2 h;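 active = compounds giving at least 50% protection of heart cells from peroxide-induced death in the single-dose screen, raw or plate-pattern-corrected value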
PfGluPho inh = PfG6PD (Plasmodium falciparum) enzyme inhibition; 350,000 compounds, 0.78% hits; inhibition, % at 20 µM; PfGluPho enzyme, NADPH resazurin-diaphorase fluorescence; AID 504690;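 active = inhibition reaching at least a set limit at 20 µM in the primary screen, cut at about 59% in these data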
PHOSPHO1 block = PHOSPHO1 (human) inhibition. Q8TCT1. recombinant PHOSPHO1, absorbance phosphatase assay. inhibition, % at 13.3 µM. 290,000 compounds, 1.1% hits. AID 1565; in the data active = inhibition above about 60%
Target sequence (Q8TCT1 whole entry, looked up): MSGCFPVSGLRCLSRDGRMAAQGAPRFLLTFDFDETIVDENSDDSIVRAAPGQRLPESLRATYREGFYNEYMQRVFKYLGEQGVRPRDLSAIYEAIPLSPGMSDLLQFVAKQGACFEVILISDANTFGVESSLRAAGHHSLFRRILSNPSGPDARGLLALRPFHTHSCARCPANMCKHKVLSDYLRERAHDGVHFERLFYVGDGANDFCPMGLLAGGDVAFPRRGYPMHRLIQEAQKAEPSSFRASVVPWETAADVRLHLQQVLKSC
PfM18AAP inh-1 = blocks P. falciparum M18 aspartyl aminopeptidase. recombinant PfM18AAP, H-Glu-NHMec fluorogenic cleavage. inhibition, % at 7.35 µM. 290,000 compounds, 1.2% hits. AID 1822;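 active = inhibition above the campaign mean inhibition over all tested compounds plus 3 SD, cut at about 28% in these data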
ALR inh = human ALR oxidase inhibition via reduced H2O2. P55789. purified ALR, DTT oxidation, H2O2 HRP-luminol luminescence. inhibition, % (concentration not given with the values). 290,000 compounds, 3.8% hits;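 active = mean replicate inhibition above about 79%, with every replicate also reaching it, limit read from the data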
PfM18AAP inh-2 = confirmation of Plasmodium falciparum M18 aspartyl aminopeptidase inhibitors. inhibition, % at 7.35 µM. recombinant PfM18AAP, H-Glu-NHMec fluorogenic cleavage. 2,400 compounds, 28% hits. shares compounds with PfM18AAP inh-1;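 active = mean inhibition over replicate wells above the hit cutoff set for the earlier primary screen, cut at about 29% in these data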
CTSL1 counter = Cathepsin L (human) inhibition, confirmation; shares compounds with PfM18AAP inh-1; purified cathepsin L1, Z-Leu-Arg-MCA fluorescence; inhibition, % at 5.96 µM; 2,400 tested, under 10 active; AID 2178;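 active = average inhibition across replicates above the hit cutoff set in the earlier primary screen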
Target sequence (P07711 whole entry, looked up): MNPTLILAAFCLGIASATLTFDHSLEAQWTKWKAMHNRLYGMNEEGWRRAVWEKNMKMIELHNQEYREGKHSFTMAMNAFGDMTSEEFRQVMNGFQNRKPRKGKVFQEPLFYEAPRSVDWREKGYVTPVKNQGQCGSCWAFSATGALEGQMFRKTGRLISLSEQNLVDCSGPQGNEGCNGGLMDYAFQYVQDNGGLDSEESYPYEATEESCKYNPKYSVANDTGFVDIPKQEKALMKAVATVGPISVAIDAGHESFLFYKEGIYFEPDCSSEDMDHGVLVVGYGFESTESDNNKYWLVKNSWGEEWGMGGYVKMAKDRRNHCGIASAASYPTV
A number is an active result; . = inactive; ? = inconclusive; / = no result shown; ! = a repeat was not active.

SMILES	Cardio protect	PfGluPho inh	PHOSPHO1 block	PfM18AAP inh-1	ALR inh	PfM18AAP inh-2	CTSL1 counter
C/C(=N\Nc1cccc(C(=O)O)c1)c1ccc(Cl)s1	.	.	.	41	98	.	.
CCOc1cc(C2C(C(=O)c3ccc(C)cc3)=C(C(=O)OC)Nc3nnnn32)ccc1O (stereo not given)	.	.	.	57	.	.	.
COc1cccc(-c2cc(C(=O)Nn3cnnc3)c3ccccc3n2)c1	.	.	.	64	.	62	.
O=c1cc(-c2ccccc2)nc2n1Cc1ccccc1-2	.	.	.	.	.	/	/
CCOc1cc2[nH]c(=S)n(CCOC)c(=O)c2cc1OCC	.	.	.	.	.	/	/
CN(C)/C=C(\C#N)C(=O)c1cccc(Oc2ccc(Br)cc2)c1	.	.	.	.	.	/	/
CC1CCCCC1NC(=O)c1cc(Cl)nc2ccccc12 (stereo not given)	.	.	/	/	/	/	/
COc1cccc(-n2c(SCc3cc(=O)oc4cc(O)c(O)cc34)nc3ccccc3c2=O)c1	.	.	.	56	.	.	.
O=C(Cc1ccc(NC(=O)C2CCN(C(=O)C3CC3)CC2)cc1)Nc1ccc(C(=O)N2CCOCC2)cc1	.	.	/	/	/	/	/
O=[N+]([O-])c1ccc(NNS(=O)(=O)c2cc(Cl)ccc2Cl)nc1	.	.	.	55	100	.	.
O=c1c2cc(N3CCOCC3)ccc2[nH]c(=S)n1Cc1ccccn1	.	.	.	43.6	.	.	.
Cc1oc2c(O)c(O)ccc2c(=O)c1-c1ccc(Cl)cc1	72.3	.	.	43.9	98.9	.	.
Cc1cc(/C=N/NC(=O)CC#N)c(C)n1-c1ccc([N+](=O)[O-])cc1	.	.	.	34	.	.	.
Cc1cccc(NC(=O)CSc2nnc(-c3ccco3)c(-c3ccco3)n2)c1	.	.	.	.	/	/	/
Cc1sc(NC(=S)Nc2ccc(F)cc2)c(C(N)=O)c1C	.	.	.	47	.	.	.
CC(C)c1ccc(N2C(=O)C(Cl)=C(N3CCOCC3)C2=O)cc1	.	.	.	38	.	.	.
NC(=O)NC(=O)CC1S/C(=N/N=C/c2ccccc2)NC1=O (stereo not given)	.	.	.	.	.	/	/
Cc1nnc(NC(=O)CCSc2ccccc2)s1	.	.	.	.	.	/	/
CCOC(=O)C(NC(=O)N(C)C)(Nc1sc(C)c(CC)c1C#N)C(F)(F)F (stereo not given)	.	.	.	49	.	.	.
CCOc1cc(/C=C2\CCn3c2nc2cc(Cl)ccc2c3=O)ccc1O	.	.	.	.	.	/	/
COCC(=O)Nc1cc(Cl)ccc1C	.	.	.	.	.	/	/
CCCCc1ccc(NC(=S)NCC2CCCO2)cc1 (stereo not given)	.	.	.	.	/	/	/
CC(C)Cc1csc(NC(=O)c2ccc(Cl)cc2)c1C(=O)O	.	.	.	.	.	/	/
CN(C(=O)COC(=O)C1(C)CC1(Cl)Cl)c1c(N)n(Cc2ccccc2)c(=O)[nH]c1=O (stereo not given)	.	.	/	/	.	/	/
CC(C)=CCc1c(O)cc(O)c2c(=O)c(O[C@@H]3O[C@@H](C)[C@H](O)[C@@H](O)[C@H]3O)c(-c3ccc(O)cc3)oc12	.	.	/	/	/	/	/
SMILES	Cardio protect	PfGluPho inh	PHOSPHO1 block	PfM18AAP inh-1	ALR inh	PfM18AAP inh-2	CTSL1 counter
CCOc1cc(/C=C2\SC(N)=NC2=O)ccc1O	.	.	.	38	98	.	.
CC(=O)Nc1ccc(NC(=O)Cc2sc(C)nc2-c2ccc(C)cc2)cc1	.	.	.	.	/	/	/
O=C(OCc1cc(Cl)ccc1OC(F)F)c1ccc([N+](=O)[O-])o1	/	/	.	.	.	/	/
COc1ccc(CNc2nc3ccccc3n2Cc2ccc(Cl)cc2)cc1OC	.	.	.	.	.	/	/
O=c1ccc2cc(O)c(O)cc2o1	.	.	.	41.9	96.2	30.5	.
Cc1cc(C)nc(Sc2nc(Cl)nc(N(c3ccccc3)c3ccccc3)n2)n1	.	.	83	47	.	.	.
CC(=Nc1ccc(O)cc1)c1sc2ccccc2c1O	.	.	.	54.9	.	.	.
CCOC(=O)c1ccc(N2CSC3=C(C#N)C(c4cccs4)CC(=O)N3C2)cc1 (stereo not given)	.	.	94	32	.	.	.
CC1(C(=O)Nc2ccc3c(c2)OCCO3)CCC(=O)N1CCOc1ccccc1 (stereo not given)	.	/	/	/	/	/	/
CC(=O)Nc1ccc(S(=O)(=O)NCC(=O)OCC(=O)N2CCCCCC2)cc1	.	.	/	/	.	/	/
COc1ccc(CNC(=O)C(c2ccco2)N(C(=O)c2snc(C(N)=O)c2N)c2cccc(OC)c2)cc1 (stereo not given)	.	.	.	.	.	/	/
CCOc1cccc2cc(-c3nnc(NCc4ccco4)s3)c(=O)oc12	.	.	.	32	.	.	.
CC1=CC(=C2C=CC(=O)C=C2)C=C(C)N1C	/	/	.	.	/	/	/
COc1cccc(CNC(=O)C(C)n2ccc3cc(S(=O)(=O)N4CCCCCC4)ccc32)c1 (stereo not given)	.	.	.	.	.	/	/
O=c1[nH]c2ccc(S(=O)(=O)Nc3ccccc3O)cc2[nH]1	.	.	.	50	93	47	.
COC(=O)C1=C(C(C)=O)C(c2ccc(C(=O)OC)cc2)n2nnnc2N1 (stereo not given)	.	.	.	52	.	.	.
O=C(O)C1OC(Oc2c(-c3ccc(O)c(O)c3)oc3cc(O)cc(O)c3c2=O)C(O)C(O)C1O (stereo not given)	/	.	.	65	99	43	.
CCOC(=O)C(C)Sc1nc2c(c(=O)[nH]c(=O)n2C)n1C/C=C(/C)Cl (stereo not given)	.	.	65	37	.	.	.
O=C(Nn1cnnc1)c1cc(-c2ccccn2)nc2ccccc12	.	.	.	50	.	47	.
CC(C)CN(CCNC(=O)CC1Oc2ccccc2NC1=O)CC(C)C (stereo not given)	.	.	.	.	?	/	/
C[C@H](NC(=O)/C=C/[C@H]1O[C@@H](n2ccc(=O)[nH]c2=O)[C@H](O)[C@@H]1O)C(=O)O	.	/	/	/	/	/	/
C[C@@H]1CN([C@@H](C)CO)S(=O)(=O)c2ccc(Br)cc2O[C@H]1CN(C)Cc1ccccn1	.	.	/	/	/	/	/
Cc1c(C(=O)O)cccc1-n1c(C)cc(/C=N/Nc2ccc([N+](=O)[O-])cn2)c1C	.	.	.	59	/	.	.
O=C(NNc1nc2c(F)cccc2s1)c1ccccc1	.	.	.	43	.	.	.
Cc1ccc(CNC(=O)Nc2ccccc2)n1C	.	.	.	.	.	/	/
SMILES	Cardio protect	PfGluPho inh	PHOSPHO1 block	PfM18AAP inh-1	ALR inh	PfM18AAP inh-2	CTSL1 counter
CC(C)NC(=O)CCCN1C(=O)c2ccccc2Sc2ncccc21	.	.	.	.	.	/	/
Cc1cc(/C=N/Nc2ccc([N+](=O)[O-])cn2)c(C)n1-c1ccccc1	.	.	.	51	.	.	.
CC(=O)Nc1ccc(NC(=O)CSc2nnc(NC(=O)c3ccc(Br)o3)s2)cc1	.	.	.	.	.	/	/
Cc1cc(C)nc(SC/C=C/c2ccccc2)n1	.	.	.	34.2	.	.	.
CC(CC(=O)N1CCN(S(=O)(=O)c2ccc([N+](=O)[O-])cc2)CC1)c1ccccc1 (stereo not given)	.	.	/	/	.	/	/
Cc1oc2c(O)c(O)ccc2c(=O)c1-c1cnn(-c2ccccc2)c1	86.8	.	.	31.7	99.7	.	.
Cc1cc(C(=O)CSc2nnc(Cc3ccccc3)o2)c(C)n1Cc1ccc2c(c1)OCO2	.	.	.	.	.	/	/
COc1cc(C)c(NC(=O)C(=S)NCCc2ccccc2)cc1C	.	.	.	48	.	.	.

Assay outcomes from PubChem.
